Source: the supplement of paper PMC6411743
± gives the standard deviation of the averaged measurements. The full data set covers some 5,400 targets. This sample favours those with the largest changes.

Compound: Nc1nc2c(ncn2[C@@H]2O[C@H](COP(=O)(O)OP(=O)(O)OP(=O)(O)O)[C@@H](O)[C@H]2O)c(=O)[nH]1 [guanosine triphosphate]
Test: NP40-soluble protein abundance relative to vehicle (solubility fold change) (ratio); higher = more soluble protein in presence of GTP
Method: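 Solubility proteome profiling in Jurkat crude lysate. Lysate was treated with Mg-GTP (0.1-10 mM) for 10 min at room temperature and 3 min at 37 °C, then solubilised with 0.8% NP40 and benzonase, followed by ultracentrifugation. Proteins were quantified by TMT10 LC-MS/MS; the value is the NP40-soluble abundance relative to the NP40-processed vehicle, from 3 independent experiments.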

UniProt O96028, sequence (O96028 whole entry): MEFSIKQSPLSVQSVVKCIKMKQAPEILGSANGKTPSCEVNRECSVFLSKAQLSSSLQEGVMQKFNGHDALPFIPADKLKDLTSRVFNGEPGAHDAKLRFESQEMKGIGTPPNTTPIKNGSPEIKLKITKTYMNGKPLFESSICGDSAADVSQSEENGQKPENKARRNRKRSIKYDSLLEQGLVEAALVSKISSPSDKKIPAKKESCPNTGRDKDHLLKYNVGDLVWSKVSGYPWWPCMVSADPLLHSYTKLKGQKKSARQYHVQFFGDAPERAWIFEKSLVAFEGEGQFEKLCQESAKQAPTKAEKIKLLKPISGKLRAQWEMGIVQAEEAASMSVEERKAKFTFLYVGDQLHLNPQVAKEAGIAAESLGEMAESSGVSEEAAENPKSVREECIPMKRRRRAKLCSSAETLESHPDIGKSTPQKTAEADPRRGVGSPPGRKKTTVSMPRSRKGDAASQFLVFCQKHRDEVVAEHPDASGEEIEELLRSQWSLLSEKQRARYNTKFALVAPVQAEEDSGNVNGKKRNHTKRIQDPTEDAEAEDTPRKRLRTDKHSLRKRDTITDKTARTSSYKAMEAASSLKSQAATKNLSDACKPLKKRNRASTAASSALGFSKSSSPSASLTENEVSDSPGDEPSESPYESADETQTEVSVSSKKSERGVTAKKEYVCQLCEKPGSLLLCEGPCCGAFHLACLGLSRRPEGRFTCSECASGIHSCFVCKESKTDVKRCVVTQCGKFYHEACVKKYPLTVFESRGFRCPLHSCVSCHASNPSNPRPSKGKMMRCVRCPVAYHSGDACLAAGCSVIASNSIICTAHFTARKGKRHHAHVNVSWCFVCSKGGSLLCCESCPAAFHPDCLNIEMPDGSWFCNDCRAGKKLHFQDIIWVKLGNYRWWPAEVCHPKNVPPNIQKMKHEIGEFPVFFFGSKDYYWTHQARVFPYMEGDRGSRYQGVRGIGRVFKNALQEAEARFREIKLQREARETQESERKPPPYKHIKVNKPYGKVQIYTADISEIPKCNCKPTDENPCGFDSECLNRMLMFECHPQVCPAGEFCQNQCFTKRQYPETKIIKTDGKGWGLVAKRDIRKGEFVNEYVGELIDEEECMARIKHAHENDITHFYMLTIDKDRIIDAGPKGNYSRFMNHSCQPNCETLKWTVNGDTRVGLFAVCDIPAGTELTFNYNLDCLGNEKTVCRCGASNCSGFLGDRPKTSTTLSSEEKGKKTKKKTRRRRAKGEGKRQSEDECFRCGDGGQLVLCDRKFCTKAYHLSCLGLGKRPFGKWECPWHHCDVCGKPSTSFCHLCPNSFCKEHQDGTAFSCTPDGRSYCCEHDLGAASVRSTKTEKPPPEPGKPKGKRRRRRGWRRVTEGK
UniProt P10412, sequence (P10412 whole entry): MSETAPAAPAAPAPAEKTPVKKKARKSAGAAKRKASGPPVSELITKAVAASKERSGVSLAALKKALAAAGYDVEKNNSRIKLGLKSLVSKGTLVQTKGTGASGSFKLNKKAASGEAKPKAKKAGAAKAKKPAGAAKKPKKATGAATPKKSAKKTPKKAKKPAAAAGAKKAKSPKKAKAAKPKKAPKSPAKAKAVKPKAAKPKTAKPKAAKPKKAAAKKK
UniProt O43760, sequence (O43760 whole entry): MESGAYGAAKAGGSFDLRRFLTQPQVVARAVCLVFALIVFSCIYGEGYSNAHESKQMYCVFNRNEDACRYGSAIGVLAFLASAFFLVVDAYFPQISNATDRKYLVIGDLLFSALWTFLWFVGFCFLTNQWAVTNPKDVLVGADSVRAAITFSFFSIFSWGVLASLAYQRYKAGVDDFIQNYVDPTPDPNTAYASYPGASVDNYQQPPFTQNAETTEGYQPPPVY
UniProt O43167, sequence (O43167 whole entry): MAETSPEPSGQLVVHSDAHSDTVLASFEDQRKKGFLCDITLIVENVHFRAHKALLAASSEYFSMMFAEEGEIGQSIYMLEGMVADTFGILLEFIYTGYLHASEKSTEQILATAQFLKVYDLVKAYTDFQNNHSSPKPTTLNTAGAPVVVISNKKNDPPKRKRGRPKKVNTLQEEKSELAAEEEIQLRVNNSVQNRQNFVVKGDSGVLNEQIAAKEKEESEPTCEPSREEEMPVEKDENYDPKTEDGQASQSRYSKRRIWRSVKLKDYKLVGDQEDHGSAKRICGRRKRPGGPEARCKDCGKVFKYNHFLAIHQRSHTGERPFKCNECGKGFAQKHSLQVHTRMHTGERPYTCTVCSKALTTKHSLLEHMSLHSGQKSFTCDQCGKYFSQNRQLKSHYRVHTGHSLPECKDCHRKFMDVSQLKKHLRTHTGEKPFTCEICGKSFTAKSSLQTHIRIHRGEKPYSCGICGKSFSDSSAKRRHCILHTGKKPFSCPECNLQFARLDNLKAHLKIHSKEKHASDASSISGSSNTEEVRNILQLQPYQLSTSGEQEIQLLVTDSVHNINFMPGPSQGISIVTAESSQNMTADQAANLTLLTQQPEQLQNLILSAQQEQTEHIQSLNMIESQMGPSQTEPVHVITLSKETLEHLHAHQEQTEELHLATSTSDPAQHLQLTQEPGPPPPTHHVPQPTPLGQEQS
UniProt O95793, sequence (O95793 whole entry): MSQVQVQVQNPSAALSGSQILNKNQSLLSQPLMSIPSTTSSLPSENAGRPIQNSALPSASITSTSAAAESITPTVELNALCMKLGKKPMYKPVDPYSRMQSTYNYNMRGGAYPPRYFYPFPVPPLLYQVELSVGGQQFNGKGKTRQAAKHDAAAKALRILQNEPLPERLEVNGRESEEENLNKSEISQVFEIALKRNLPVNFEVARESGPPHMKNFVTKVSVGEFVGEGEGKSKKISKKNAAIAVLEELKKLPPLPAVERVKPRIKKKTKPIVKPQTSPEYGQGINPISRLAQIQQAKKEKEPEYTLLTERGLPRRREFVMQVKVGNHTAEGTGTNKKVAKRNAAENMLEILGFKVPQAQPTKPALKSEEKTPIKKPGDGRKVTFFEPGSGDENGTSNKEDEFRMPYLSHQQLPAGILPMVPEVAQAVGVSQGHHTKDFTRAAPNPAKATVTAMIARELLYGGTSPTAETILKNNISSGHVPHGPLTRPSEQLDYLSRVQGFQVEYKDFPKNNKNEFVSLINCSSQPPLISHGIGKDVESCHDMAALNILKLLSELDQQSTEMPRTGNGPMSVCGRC

Target	NP40-soluble protein abundance (concentration: 0.1mM)	NP40-soluble protein abundance (concentration: 0.5mM)	NP40-soluble protein abundance (concentration: 1mM)	NP40-soluble protein abundance (concentration: 2mM)	NP40-soluble protein abundance (concentration: 4mM)	NP40-soluble protein abundance (concentration: 6mM)	NP40-soluble protein abundance (concentration: 8mM)	NP40-soluble protein abundance (concentration: 10mM)
HIST1H1E (UniProt P10412)	1.02 ± 0.12	1.05 ± 0.1	1.13 ± 0.15	1.24 ± 0.11	1.26 ± 0.055	1.38 ± 0.064	1.28 ± 0.18	2.05 ± 0.41
UniProt O96028|O96028-3|O96028-5	1.04 ± 0.032	1.06 ± 0.049	1.19 ± 0.027	1.26 ± 0.027	1.44 ± 0.053	1.49 ± 0.047	1.59 ± 0.067	1.69 ± 0.062
UniProt O95793|O95793-2	0.997 ± 0.045	1.02 ± 0.044	1.1 ± 0.079	1.18 ± 0.076	1.33 ± 0.11	1.42 ± 0.13	1.54 ± 0.2	1.82 ± 0.31
ZBTB24 (UniProt O43167)	1.09 ± 0.18	1.09 ± 0.2	1.02 ± 0.21	1.05 ± 0.2	1.06 ± 0.24	0.976 ± 0.11	1 ± 0.053	1.08 ± 0.14
UniProt O43760|O43760-2	0.957 ± 0.086	0.909 ± 0.12	0.911 ± 0.076	0.915 ± 0.083	0.908 ± 0.088	0.852 ± 0.11	0.843 ± 0.15	0.884 ± 0.091
